# From PubChem BioAssay
# SMN2 splice up – qHTS Assay for Enhancers of SMN2 Splice Variant Expression; HEK293 SMN2-luciferase splicing reporter, luminescence, 30-36 h; Potency, µM (titrated, usually from 46.1 µM), for inactives: top-dose activity change, positive = activation, most hits filed as activators; hit rate 2.8% among 210,000; AID 1458, 2008; also: % of control where 0% means no effect; nearly all actives have a fitted effect of over 55% in size
#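 HEK293 cells carry an SMN2 […]–luciferase reporter in which exon 7 inclusion puts luciferase in frame. Cells were plated 10-12 h before compound addition, then incubated 30-36 h at 37C. ONE-Glo luminescence was read; sodium butyrate at 4.5 mM final served as control.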
# FLuc modulator – qHTS profiling assay for firefly luciferase inhibitor/activator using purifed enzyme and Km concentrations of substrates (counterscreen for miR-21 project); hit rate 6.9% among 360,000; purified FLuc, Km substrates, luminescence inhibition; Potency, µM (highest dose often 57.5 µM), for the others: at the top dose activity change, negative = inhibition, actives largely listed as inhibitors; Luciferin 4-monooxygenase (Photinus pyralis), P08659;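 also: plate controls were vehicle for no effect and reference inhibitor for full effect; nearly all actives have a fitted effect of over 55% in size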
# Target sequence (P08659 whole entry, looked up): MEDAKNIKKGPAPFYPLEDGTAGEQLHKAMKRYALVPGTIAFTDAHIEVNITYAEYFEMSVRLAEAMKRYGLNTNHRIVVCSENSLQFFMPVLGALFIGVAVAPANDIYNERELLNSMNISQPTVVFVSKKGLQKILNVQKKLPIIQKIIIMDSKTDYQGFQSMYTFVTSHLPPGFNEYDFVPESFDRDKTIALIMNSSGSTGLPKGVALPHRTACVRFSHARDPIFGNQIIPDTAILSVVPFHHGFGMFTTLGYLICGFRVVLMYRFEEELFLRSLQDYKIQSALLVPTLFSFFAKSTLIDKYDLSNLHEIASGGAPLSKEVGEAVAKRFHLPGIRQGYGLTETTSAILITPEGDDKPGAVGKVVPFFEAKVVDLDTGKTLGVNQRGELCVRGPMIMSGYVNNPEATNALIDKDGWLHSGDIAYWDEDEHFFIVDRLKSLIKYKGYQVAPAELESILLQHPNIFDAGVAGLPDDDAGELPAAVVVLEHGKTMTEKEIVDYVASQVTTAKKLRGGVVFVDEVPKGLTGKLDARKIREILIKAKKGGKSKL
#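 Purified P. pyralis luciferase, 10 nM final, with Km-level 10 uM D-luciferin and 10 uM ATP in 50 mM Tris acetate pH 7.5, 10 mM Mg acetate, 0.01% Tween-20, 0.05% BSA; 6-point qHTS titration about 60 µM downward; luminescence read.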
# Luc counter – Counterscreen for Luciferase (Kinase-Glo TM) Inhibition | Luciferin 4-monooxygenase (Photuris pensylvanica), Q27757 | Kinase-Glo luciferase, ATP luminescence, 8 min | Potency, µM (series often up to 38.3 µM), for the others: at the highest dose activity change, negative = inhibition, usual class: inhibitors | hit rate 0.28% among 200,000; also: % is scaled to controls: 0 for no effect and ±100 for the full control effect; nearly all actives have a fitted effect of over 60% in size
#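 Light output from Kinase-Glo luciferase with luciferin and 10 uM ATP in 50 mM imidazole pH 7.2, KCl, MgCl2, Tween 20, BSA; compound pin-delivered, 8-min ambient incubation, then luminescence read.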
# ELG1 genotox – qHTS screen for small molecules that induce genotoxicity in human embryonic kidney (HEK293T) cells expressing luciferase-tagged ELG1; AID 504466, 2011; hit rate 1.3% among 330,000; Potency, µM (series often up to 46 µM), for inactives: at the top dose activity change, positive = activation, actives largely listed as activators; HEK293T ELG1-luciferase reporter, luminescence, 16 h; also: % of control where 0% means no effect; nearly all actives have a fitted effect of over 60% in size
#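 After overnight (16 hr) compound treatment at 37 °C, ELG1-luciferase HEK293T cells were lysed with ONE-Glo; luminescence quantified 30 min later at room temperature.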
# NPC1 prom act – qHTS Assay for NPC1 Promoter Activators; hit rate 2.4% among 320,000; Potency, µM (highest dose often 9.22 µM), without a hit: at the top dose activation, hits mostly activators; Huh7 NPC1 promoter luciferase reporter, 24 h; also: % of control where 0% means no effect; nearly all actives have a fitted effect of over 60% in size
#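 NPC1 promoter–luciferase Huh7 cells; 24 h compound; luminescence.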
# Rab9 prom act – qHTS Assay for Rab9 Promoter Activators; Huh7 Rab9 promoter-luciferase reporter, luminescence, 24 h; Potency, µM (highest dose often 9.22 µM), for inactives: top-dose activation, negative = inhibition, most hits filed as activators; hit rate 2.8% among 320,000; AID 485297, 2010; also: % of control where 0% means no effect; nearly all actives have a fitted effect of over 60% in size
#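 Cell-based reporter: Huh7 stable for Rab9 promoter-driven luciferase, plated in reduced-serum medium with 10% FBS at 1500 cells/well, compound-treated 24 h at 37 °C, luminescence read after 10 min reagent.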
# * = called active by the depositor; u = inconclusive; x = no result given; [ ] = remark or other dose. Compounds with a hit are over-represented: about 7.3% of the library has one in this group of screens. Calls follow the shape of the dose curve; as a rule, active = well fitted curve in the direction sought with a large enough effect; inconclusive = small, poorly fitted or top-dose-only effect, or another doubt; inactive = no such curve, though single readings can be large; an effect the other way counts as inactive or inconclusive. Potency is read from the fitted curve at half-maximal effect.
SMILES,SMN2 splice up,FLuc modulator,Luc counter,ELG1 genotox,NPC1 prom act,Rab9 prom act
CC(=O)Nc1ccc(Nc2nc(-c3sc(C)nc3C)cs2)cc1,x,21µM*,x,-9%,-5%,-1%
CN1CCN(C(=S)c2ccc(-c3cc(Cl)ccc3Cl)o2)CC1,x,17µM*,x,-1%,3%,2%
O=C(Nc1ccccc1)Nc1cccn(Cc2c(F)cccc2Cl)c1=O,x,11µM*,-10%,0%,26%,u
COc1cccc(Cn2c(Oc3cc(C)cc(C)c3)nc3c2c(=O)n(C)c(=O)n3C)c1,-6%,-2%,x,x,x,x
Fc1ccccc1-c1ccc(/C=N/Nc2nc3ccccc3[nH]2)o1,22µM*,0.27µM*,u,u,u,3.5µM*
CC(C)CN1C(=O)c2ccc(C(=O)Nc3ccccn3)cc2C1=O,-5%,2.7µM*,-3%,u,u,u
C/C(=N\NC(=O)c1ccc(O)cc1)c1ccc2c(c1)OCCO2,x,13µM*,x,u,22%,28%
COc1cccc(CNC(=O)CNS(=O)(=O)c2ccc3nc(C)sc3c2)c1,7%,-7%,x,x,x,x
O=C(Nc1ccc(NC(=O)C2CC2)cn1)c1ccccc1Cl,25µM*,u,-3%,u,27%,28%
N#C/C(=C(\O)Cc1ccccc1)c1nc2ccccc2[nH]1,-25%,-3%,-3%,u,3%,-3%
CS(=O)(=O)N(Cc1ccc(Cl)cc1)c1ccc(C(=O)NCCSc2ccccn2)cc1,-3%[1.84 µM],2%,1%,-5%,1%,4%
COC(=O)c1c(NC(=O)c2c(OC)cccc2OC)sc2c1CCCC2,4%,u,x,x,x,x
O=C(NCc1ccc2c(c1)OCO2)c1ccc2c(c1)N(Cc1ccccc1F)C(=O)c1ccccc1S2=O (configuration not stated),16%,3%,x,x,x,x
Cc1ccc2scc(N3CCN(c4ccc(F)cc4)CC3)c(=O)c2c1,x,-12%,x,x,x,x
CCC1CCCCN1C(=O)Cn1c(=O)n(CCCCCC(=O)NCc2ccccc2Cl)c(=O)c2sccc21 (configuration not stated),-1%,u,x,x,x,x
O=C(Nc1ccc2c(c1)OCO2)c1noc2c1CCCCC2,5.6µM*,2.1µM*,-14%,u,0.56µM*,0.45µM*
O=C(Nc1ccc(N2CCCCC2)cc1)c1ccccc1,1.4µM*,1.9µM*,u,u,0.4µM*,0.28µM*
COC(=O)c1cc2oc(C)cc2n1Cc1cccc(Cl)c1,8%,-1%,x,x,x,x
COC(=O)CC1c2ccccc2C(Cc2ccc3c(c2)OCO3)=C(C)N1C(=O)OC (configuration not stated),0%,x,1%,x,x,x
CC1=C(c2ccc(C(C)C)cc2)S(=O)(=O)N=C1N1CCC(C(=O)NCCc2ccco2)CC1,x,-7%,x,x,x,x
O/N=C/c1ccccc1OCc1ccccc1Cl,1%,-5%,-1%,2%,3%,1%
CC(C)(C)C(=O)COC(=O)c1cc2ccccc2cc1O,u,6.7µM*,-5%,u,-1%,1%
CCOC(=O)Cc1c(C)nc2c(-c3cccc(Br)c3)c[nH]n2c1=O,-88%,21µM*,-2%,-11%,2%,1%
CN(C(=O)NCc1noc2ccccc12)c1cccc(Cl)c1,x,-7%,x,x,x,x
CC1=CC(=C(C#N)c2nc3ccccc3s2)C=C(C)N1Cc1ccco1,-16%,4.8µM*,-3%,1%,2%,6%
SMILES,SMN2 splice up,FLuc modulator,Luc counter,ELG1 genotox,NPC1 prom act,Rab9 prom act
Cn1c2ccccc2c2c(C(=O)N3CCN(c4cccc(Cl)c4)CC3)cn(C3CCCCC3)c(=O)c21,-3%,-2%,x,x,x,x
O=C(NCCc1ccccc1)c1cccnc1,u,u,1%,13µM*,u,3.2µM*
NC(N)=N/N=C/c1ccc(OCc2ccc(Cl)cc2)cc1,x,6µM*,x,u,3.5µM*,u
O=C(N1CCCCC1)C1(c2ccccc2)CCOCC1,11%,6%,3%,0%,5%,-4%
O=C(O)c1cc(-c2cccs2)nc2cc3c(cc12)OCCO3,u,9.5µM*,1%,10%,3%,-1%
CN1CCC(Oc2ccccc2Sc2ccc(C(F)(F)F)cc2)CC1,-59%,1%,-3%,2%,-6%,0%
CN1CCc2nc3sc(C(=O)Nc4ccccc4C(F)(F)F)c(N)c3cc2C1,-24%,-10%,x,x,x,x
Cc1cc(SCC(=O)c2ccccc2)nc(=O)[nH]1,x,15µM*,x,12%[9.26 µM],2.5µM*,4µM*
CC(C)C(=O)Nc1ccc(NC(=O)CCc2ccccc2)cn1,-4%,7%,-4%,1%,0%,-6%
NC(N)=Nc1nc(CCN2C(=O)c3ccccc3C2=O)cs1,32µM*,-10%,-5%,4%,-3%,0%
Cc1cc(C(=O)Nc2cccc(NC(=O)c3ccco3)c2)ccc1[N+](=O)[O-],x,19µM*,x,-10%,-3%,0%
Cc1ccc(C(=O)c2cn(Cc3ccc(F)cc3)c3nc(C)ccc3c2=O)cc1,-6%,-5%,x,x,x,x
Cc1cc(Cl)ccc1OCC(=O)Nc1nc(-c2cccs2)cs1,-10%,24µM*,-3%,-1%,-3%,-1%
Cc1cc(-n2nnc3ccccc32)nc2ccccc12,0.22µM*,-10%,3%,9%,2%,-3%
CCCCC(=O)Nc1cccc(-c2nc3ncccc3o2)c1,-29%,-16%,-5%,0%,-1%,5%
Fc1ccc(Nc2ncnc3onc(-c4ccc(Cl)cc4)c23)cc1Cl,u,-5%,x,x,x,x
Cn1c2ccccc2c(=O)c2cc(C#Cc3ccsc3)ccc21,x,2.4µM*,x,10%,u,2.8µM*
COc1ccc(S(=O)(=O)n2nc(C)c(S(=O)(=O)N3CCC(C)CC3)c2C)cc1C,x,-16%,x,x,x,x
O=C(N/N=C/c1ccccn1)c1ccc(Br)o1,-12%,-22%,-8%,5%,-4%,0%
Cc1ccc([N+](=O)[O-])cc1N/C=C1\CCc2ccccc2C1=O,-6%,u,1%,12%,4.5µM*,u
COC(=O)c1sc(NC(=S)NC(=O)c2ccccc2)nc1C,-4%,4.8µM*,3%,u,u,2.5µM*
Cc1ccc2nc(/C(C#N)=C\c3cc(O)ccc3[N+](=O)[O-])[nH]c2c1,3%,19µM*,0%,1%,-1%,0%
O=C(N/N=C/C=N/NC(=O)c1ccco1)c1ccco1,x,-15%,x,-12%,0%,1%
S=C(Nc1ccccc1)Nc1ccc(Cl)cc1Cl,26%,27µM*,1%,21µM*,3.2µM*,u
N#C/C(=C\c1ccc(F)cc1)c1nc(-c2ccco2)cs1,17%,2.7µM*,-2%,u,u,u
